# Only some compounds are listed: those with a hit (about 3.9% of all), similar ones and a draw of the others.
# MITF TRPM1 HTS: activators of MITF-driven TRPM1 promoter reporter, primary screen, cell-based, SK-MEL-5, luciferase, single point | SK-MEL-5 TRPM1-promoter luciferase, 24 h; % of positive control, neutral wells = 0 | 0.75% of 300,000 active | activation, % at 12.5 µM;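 active = mean activation of at least 80% with every replicate also reaching 80%; inconclusive = mean reaches 80% but some replicate falls short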;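 note: 0% = neutral control wells and 100% = parthenolide positive control wells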
# Wnt act: Wnt/beta-catenin pathway activators, primary screen, cell-based, plate reader, single point | activation, % at 9.35 µM | Wnt/beta-catenin reporter cell assay, activator | 1.2% of 300,000 active; in the data active = activation above about 30%, passing the limit was not always enough; inconclusive = no clear call, values can overlap the other calls;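 note: 0% = neutral control wells and 100% = positive control wells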
# esBAF inh: Bmi1 luciferase reporter increase in mESCs, primary screen, esBAF inhibitor project, mouse ES cells, Bmi1 luciferase knock-in, single point; 24 h; 100% = twice the neutral-well signal; reporter increase, % at 12.5 µM; 2% of 350,000 active; in the data active = activation above about 40%; inconclusive = no clear call, values can overlap the other calls;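 note: 0% = median of the plate's neutral control wells and 100% = double that signal; a rise in the Bmi1 reporter signal indicates esBAF inhibition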
# HSF1 inhib: HSF1 inhibitors in luciferase reporter cells, primary screen, cell-based, NIH3T3, luminescence. NIH3T3-HGL HSE-luciferase, MG132-induced, luminescence 8 h; stronger effect = lower value. activity change, negative = inhibition, % at 7.5 µM (by protocol). 0.77% of 300,000 active. AID 2098, 2009;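 active = more than half of replicate wells show activity change below -50%, luminescence cut by over half; inconclusive = some wells, but at most half, below -50%; inactive = no replicate well below -50%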;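 note: luciferase reports HSF-1 transcriptional activity via heat shock element; 0% = median of DMSO wells and -100% = zero luminescence signal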
# HSF1 activator: HSF-1 activators, primary screen, NIH3T3-HGL cells, MG132 stress, luminescence, single point | NIH3T3-HGL HSF-1 luciferase reporter, 8 h; 100% = twice DMSO control signal | activation, % at 9 µM | 1.7% of 300,000 active | AID 504408, 2011;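 active = mean replicate activation of at least 50% with a set share of replicates each reaching 50%; inconclusive = only one of those two conditions met; inactive = mean below 50% and too few replicates reaching it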;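 note: 0% = median of the neutral control wells and 100% = twice that signal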
# Numbers without * were called inactive; ? = inconclusive; / = no result given; ! = a repeat was not active.
SMILES,MITF TRPM1 HTS,Wnt act,esBAF inh,HSF1 inhib,HSF1 activator
Cc1ccc(-c2nnc(-c3ccc4ccccc4c3)o2)cc1,48,13,54*,/,/
CCOc1ccc(OCCOc2ncnc3ccccc23)cc1,32,/,46*,13,24
CCOc1cc(CNC2CCCC2)ccc1OCc1ccccc1Cl,14,-7,-12,6,9
CCOC(=O)CSc1nc2cc(C)ccc2cc1C#N,40,49*,44*,16,49
Cc1cc(C(=O)CSc2nncs2)c(C)n1-c1c(C)n(C)n(-c2ccccc2)c1=O,-2,1,-4,-3,-9
Cc1ccc(NC(=O)c2ccc(OC(=O)CCN3C(=O)c4ccccc4C3=O)cc2)cc1,49,46*,?,20,17
C[C@H]1CN([C@@H](C)CO)C(=O)c2cc(-c3cccnc3)cnc2O[C@H]1CN(C)C(=O)c1ccccc1F,/,/,-2,/,/
CCOC(=O)C1=NN(C(=O)c2ccccc2)C(O)(c2ccc(C)cc2)C1 (configuration not stated),-10,7,/,227,318*
Clc1ccccc1-c1nc(-c2ccncc2)no1,36,49*!,13,24,28
COc1ccc(O)c(C(=O)CC(=O)c2cccnc2)c1,62,34*,20,/,/
Cc1cccc(-c2nc(C#N)c(N3CCCCC3)o2)c1,72,15,50*,11,21
CCOC(=O)c1[nH]nc(C(=O)c2ccc(Br)cc2)c1O,/,/,54*,10,24
O=C(Nc1cccnc1)c1ccc(Oc2ccccc2)cc1,52,41*,54*,1,19
C[C@@H]1CN([C@@H](C)CO)C(=O)c2ccccc2-c2ccccc2CO[C@@H]1CN(C)C,/,/,0,/,/
C[C@H](NC(=O)C[C@@H]1C=C[C@H](NC(=O)Nc2ccc3c(c2)OCO3)[C@H](CO)O1)c1ccccc1,/,/,-11,/,/
COc1ccccc1N(C)S(=O)(=O)c1ccc(C(=O)NC(C)c2ccccc2)cc1 (configuration not stated),0,0,0,-67*,-74
CC1CN(C(=O)Nc2ccc3c(c2)OCCO3)CC(C)O1 (configuration not stated),8,18,/,-58*,-64
O=C(CNc1ccccc1OC(F)F)N1CCc2ccccc21,108*,/,/,2,22
CCC(=O)N1[C@@H](CO)[C@@H]2c3ccccc3N(C(=O)Nc3ccccc3Cl)C[C@@H]21,/,/,1,/,/
CC(NC(=O)CN1CCN(c2ccc(Cl)cc2)CC1)c1ccccc1 (configuration not stated),-10,-1,-7,5,7
CN(C)c1cccc(C(=O)NC2CCCc3ccccc32)c1 (configuration not stated),7,-3,1,6,-2
Clc1ccc(-c2nc(-c3ccncc3)no2)c(Cl)c1,/,60*,/,19,43
COc1ccccc1CCC(=O)OCC(=O)Nc1cc(C)nn1-c1ccccc1,6,-1,6,-2,-4
O=C(Nc1ccccc1F)c1ccc(-c2cccc([N+](=O)[O-])c2)o1,59,8,27,25,51*
Clc1ccc(-n2nnnc2SCc2cn3ccccc3n2)cc1,0,1,-2,1,4
SMILES,MITF TRPM1 HTS,Wnt act,esBAF inh,HSF1 inhib,HSF1 activator
COc1ccccc1C(=O)Nc1ccc2c(c1)OC[C@@H](C)N(C(C)=O)C[C@H](C)[C@@H](OC)CN(C)C2=O,/,/,-5,/,/
CCOC(=O)c1c(C)[nH]c(C(=O)COC(=O)CCSc2ccccc2)c1C,21,8,/,1,16
Cc1ccc(-c2nnc(Nc3ccccc3)o2)cc1,-4,-1,-80,-7,-25
O=C(CCl)Oc1ccc2occ(C(=O)c3cccs3)c2c1,44,/,93*,-16,-28
COc1ccc(CCNC(=O)/C=C/c2ccco2)cc1OC,/,1,4,14,17
O=C(CNC(=O)c1ccc2c(c1)OCO2)NCCOc1ccc(Cl)cc1,-1,2,-1,/,/
C[C@H](CO)N1C[C@H](C)[C@H](CN(C)C(=O)Cc2ccccc2)Oc2cc(C#CC3CCCC3)ccc2S1(=O)=O,/,/,8,/,/
O=S(=O)(CCSc1nc2ccccc2s1)c1nc2ccccc2s1,-35,-42,/,62,95*
COc1cccc(/C=N/NC(=O)c2ccoc2C)c1,/,40*,/,8,24
CNC[C@@H]1Oc2ccc(NC(=O)Cc3ccccc3)cc2CC(=O)N([C@@H](C)CO)C[C@H]1C,/,/,-2,/,/

# Source: PubChem BioAssay (Broad Institute)
